From PubChem BioAssay
HCMV antiviral = qHTS Assay for inhibitors of the human cytomegalovirus (HCMV) | HFF cells, HCMV-luciferase reporter, 72 h; stronger effect = lower value | activity change, negative = inhibition, % at 57.5 µM | actives 4.5% (n = 410,000) | AID 1259415, 2018; in the data active = activity change below about -60%; inconclusive = no clear call, values can overlap the other calls; inactive = above about -39%
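Cell-based, HFFs, 1000 cells/well, 16 h 37C; cpds in DMSO + HCMV-luc, MOI 1 PFU/cell; 72 h 37C; OneGlo luminescence after 5 min RT; norm. to buffer vs Salinomycin 10uM.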
MARV entry inh = qHTS for inhibitors of binding or entry into cells for Marburg Virus; Marburg virus pseudotyped entry inhibition, cell reporter; Potency, µM (titrated, usually from 37.8 µM), for inactives: at the top dose activity change, negative = inhibition, most hits filed as inhibitors; actives 1.8% (n = 300,000); AID 540276, 2011; calls by dose curve; tested in HEK293 cells; also: potency is read from the fitted curve at half-maximal effect
FMDV inh = High Throughput Screening for Foot and Mouth Disease Virus Antivirals. AID 1159524, 2015. actives 1.2% (n = 410,000). FMDV antiviral cell-based qHTS. Potency, µM (titrated, usually from 57.9 µM), without a hit: at the highest dose activity change, negative = inhibition, hits mostly inhibitors; calls by dose curve; tested in HEK293T cells; also: read-out not given here; potency is read from the fitted curve at half-maximal effect; nearly all actives have a fitted effect of over 45% in size
LASV entry inh = qHTS for Inhibitors of binding or entry into cells for Lassa Virus | Lassa virus pseudotype entry inhibition, cell reporter | Potency, µM (series often up to 37.9 µM), for the others: at the top dose activity change, negative = inhibition, hits mostly inhibitors | actives 1.2% (n = 300,000) | AID 540256, 2011; calls by dose curve; tested in HEK293 cells; also: potency is read from the fitted curve at half-maximal effect; nearly all actives have a fitted effect of over 50% in size
Starred values were filed as active, the others as inactive; ? = inconclusive; . = no result shown; ! = not confirmed by another sample; [ ] = another dose, or the depositor's remark. Compounds with a hit are over-represented: about 6.2% of the library has one in this group of screens. % is scaled to controls: 0 for no effect and ±100 for the full control effect.

SMILES	HCMV antiviral	MARV entry inh	FMDV inh	LASV entry inh
O=Cc1cn(Cc2ccc([N+](=O)[O-])cc2)c2ccccc12	38	?	?	10µM*
O=C(/C=C/c1ccc(O)cc1)c1ccc(O)cc1O	29	10µM*!	?	?
CCOC(=O)c1nnn2c1nc(Nc1cccc(C(F)(F)F)c1)c1ccccc12	-74*	?	-17%	22%
c1ccc(-c2nc(C3CCCCC3)c3sccc3n2)cc1	11	.	-14%	.
CN(C)c1ccc(/C=C2\SC(=O)N(CCc3nnc(N)s3)C2=O)cc1	?	1.1µM*	-60%	?
Cc1cccn2c(CNCC3OCCc4ccccc43)c(C(=O)N3CCCCC3)nc12 (configuration not stated)	?	10µM*	-23%	-38%
CN1CCN(CCC(=O)N2c3ccccc3Sc3ccc(C(F)(F)F)cc32)CC1	-27	?	.	-8%
CCn1cnc2cc(NCc3nc4ccccc4n3Cc3ccccc3)ccc21	-34	?	-25%	10µM*
O=C(Nc1cccc(S(=O)(=O)NC2=NCCC2)c1)c1ccc(C(F)(F)F)cc1	-60*	-15%	-24%	0%
Cc1ccc(/C(O)=C2/C(=O)C(=O)N(c3ccccn3)C2c2ccc(F)cc2)cc1 (configuration not stated)	27	.	55%	.
Cc1sc2ncnc(N3CCC(C(=O)Nc4nc(-c5cccs5)cs4)CC3)c2c1C	16	2.2µM*	-18%	4%
COc1ccc(C(O)(c2ccccc2OC)C(CN2CCOCC2)c2ccccc2)cc1 (configuration not stated)	-26	11µM*	-26%	.
COCCCNc1nc(SCc2ccccc2)nc2sc3c(c12)CCC3	?	-2%	5%	10%
CCOC(=O)N1CCc2c(sc3c2c(=O)n(-c2ccc(Cl)cc2)c(=O)n3CC(C)C)C1	-65*	9%[46.1 µM]	-3%	-15%[46.1 µM]
Cc1ccc(-c2nc(CN3CCN(c4cnccn4)CC3)c(C)o2)o1	-5	4%[46.1 µM]	7%	2%
Cc1[nH]nc2c1C(c1ccc(F)cc1)C(C#N)=C(N)O2 (configuration not stated)	54	-27%	?	-9%
CCCCCCCCCn1ccc(=N)cc1	-95*	?	20µM*	?
CCCCCn1c(CN2CCN(c3cc(Cl)ccc3C)CC2)nc2c1c(=O)[nH]c(=O)n2C	?	16µM*	28µM*	?
Cc1ccc(S(=O)(=O)N2CCC(=O)N([C@H](COCc3ccc(C(F)(F)F)cc3)C(C)C)CC2)cc1	45	.	.	?
CCC(NC(=O)C(C)NC)C(=O)N1CCCC1C(=O)NC1CCCc2ccccc21 (configuration not stated)	?	.	-8%	.
NNC(=O)c1ccc(CSc2cccc3cccnc23)cc1	-1	2%[46.1 µM]	20%	19%
CC1CC(C)CN(C(=S)SCc2nc(N)nc(Nc3ccccc3)n2)C1 (configuration not stated)	-65*	?	0%	3%
COc1cccc(N2CCN(C(=O)c3ccc(Cn4c(=O)[nH]c5cc(OC)c(OC)cc5c4=O)cc3)CC2)c1	-9	?	?	-4%[46.1 µM]
CC[n+]1c(/C=C/c2ccc(OC)c(OC)c2)ccc2ccccc21	47	.	76%	.
O=C(Nc1nc2ccccc2[nH]1)c1ccc(F)cc1	74	?	20µM*	6.5µM*
SMILES	HCMV antiviral	MARV entry inh	FMDV inh	LASV entry inh
CC(=O)c1c(C)n(-c2ccc(Cl)cc2)c2ccc(OC(=O)COc3ccccc3)cc12	-17	.	-11%	11%[46.1 µM]
Cn1c(=O)c2cc(NC(=S)NC3CCCCC3)ccc2n1Cc1cccc(C(F)(F)F)c1	-71*	.	8%	.
CN1C(=O)CSC1=NC12CC3CC(CC(C3)C1)C2	-40	0%	-25%	-13%
Cc1cc(C)c(C#N)c(SCC(=O)NC(C)(C)C)n1	2	.	-7%	.
Cc1ccc(N(CC(=O)Nc2ccccc2C(=O)NCc2ccco2)S(=O)(=O)c2ccccc2)cc1C	5	?	-15%	?
Cc1cc(C)c(C)c(S(=O)(=O)ON2C(=O)c3ccccc3C2=O)c1C	-76*	?	?	?
CCc1ccccc1NC(=O)C(CC)Sc1nc2cc3c(cc2c(=O)n1Cc1ccco1)OCO3 (configuration not stated)	-94*	?	24%	?
Cc1nc(-c2cccnc2)sc1C(=O)Nc1ccc(C(F)(F)F)cc1	?	7%	?	11%
O=C(C1CCC(=O)N(C2CCCC2)C1)N1CCN(Cc2cccc(Cl)c2)CC1 (configuration not stated)	-72*	29%	-7%	-12%
CC(=O)Nc1ccc(NC(=O)COC(=O)[C@@H](NC(=O)c2ccc(F)cc2)C(C)C)cc1	144	?	-14%	-12%[46.1 µM]
COc1ccc(/C=N/Nc2snc(SC)c2C#N)cc1OC	82	?	-2%	6.3µM*
CC1Cc2cc(-c3csc(NC(=O)Cc4cccs4)n3)ccc2N1S(C)(=O)=O (configuration not stated)	-100*	?	5.6µM*	?
CCn1c(=N)n(CC(O)COc2ccc(C)cc2)c2ccccc21 (configuration not stated)	-16	?	0%	9%
Cc1ccsc1-c1ccnc(-n2cccc2)n1	62	32%	34%	13%
Cc1cc2nccc(-c3ccncc3)n2n1	-64*	5%[46.1 µM]	-7%	34%[46.1 µM]
CSc1ccc(NC(=O)Nc2cc(C)ccn2)cc1	6	7.1µM*	-43%	7.1µM*
Cc1cccc(NC(=O)NCC2CCN(c3ccc(S(=O)(=O)N4CCOCC4)cc3)CC2)c1	-9	-3%[46.1 µM]	-6%	-25%[46.1 µM]
Cc1ccc(S(=O)(=O)N2CCOCC2)cc1C(=O)NCCCn1ccnc1	29	18%	-2%	1%
O=C(NCCC1=CCCCC1)c1ccc2c(c1)N(Cc1ccc(Cl)cc1)C(=O)c1ccccc1S2(=O)=O	31	11µM*	12%	?
Oc1cccc(-c2nc3ncccn3c2Nc2cccc(C(F)(F)F)c2)c1	5	10%[46.1 µM]	-2%	-16%[46.1 µM]
CCOc1ccc(CCNC(=O)c2ccc3nc(N4CCOCC4)sc3c2)cc1OCC	?	-5%[46.1 µM]	14µM*	-13%
OC(c1ccc(F)cc1)c1ncc(-c2ccccc2Cl)[nH]1 (configuration not stated)	85	.	107%	.
CC(C)N(Cc1nc(-c2ccc(Cl)cc2)no1)C(=O)c1cccs1	-60*	?	-28%	0%
